Among all 390,000 compounds or so, about 17,000 (4.4%) were called active. Entries that show only a call come without a potency. About 8% were inconclusive and are not listed. Calls come from the whole dose curve; as a rule, active = well fitted inhibition curve with a large enough effect; inconclusive = small, poorly fitted or top-dose-only effect; inactive = no such curve, though single readings can be large or run the other way. This excerpt belongs to a sample that is enriched for actives.
Target: Lysine-specific demethylase 4A (Homo sapiens) (UniProt O75164)
Sequence (O75164 whole entry, looked up, the tested form may be a part): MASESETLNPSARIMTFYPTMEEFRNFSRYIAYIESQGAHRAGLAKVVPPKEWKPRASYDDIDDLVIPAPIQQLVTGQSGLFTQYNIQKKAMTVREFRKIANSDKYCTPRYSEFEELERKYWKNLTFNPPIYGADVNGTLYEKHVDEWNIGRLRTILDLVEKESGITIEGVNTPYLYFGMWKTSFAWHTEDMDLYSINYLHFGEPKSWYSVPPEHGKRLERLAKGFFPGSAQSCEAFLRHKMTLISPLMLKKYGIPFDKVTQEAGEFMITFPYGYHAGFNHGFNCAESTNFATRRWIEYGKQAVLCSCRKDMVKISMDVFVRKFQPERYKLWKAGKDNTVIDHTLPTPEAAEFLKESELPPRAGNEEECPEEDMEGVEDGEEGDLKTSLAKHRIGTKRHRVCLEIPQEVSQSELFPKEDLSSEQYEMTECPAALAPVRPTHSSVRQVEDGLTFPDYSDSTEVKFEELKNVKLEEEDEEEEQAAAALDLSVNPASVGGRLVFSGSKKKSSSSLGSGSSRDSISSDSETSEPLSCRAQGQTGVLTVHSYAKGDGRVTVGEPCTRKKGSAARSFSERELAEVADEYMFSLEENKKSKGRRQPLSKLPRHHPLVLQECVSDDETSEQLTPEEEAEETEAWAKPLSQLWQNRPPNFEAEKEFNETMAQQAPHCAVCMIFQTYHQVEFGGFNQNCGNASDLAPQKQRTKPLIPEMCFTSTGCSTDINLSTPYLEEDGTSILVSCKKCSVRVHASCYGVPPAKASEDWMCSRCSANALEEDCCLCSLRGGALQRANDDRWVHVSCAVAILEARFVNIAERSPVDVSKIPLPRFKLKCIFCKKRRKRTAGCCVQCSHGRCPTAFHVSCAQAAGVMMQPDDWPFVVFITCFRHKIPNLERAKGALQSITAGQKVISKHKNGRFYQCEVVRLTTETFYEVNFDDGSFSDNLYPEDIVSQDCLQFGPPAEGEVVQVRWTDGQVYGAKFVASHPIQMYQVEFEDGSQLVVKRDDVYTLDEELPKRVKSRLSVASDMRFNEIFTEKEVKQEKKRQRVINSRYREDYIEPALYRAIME
Experiment: qHTS Assay for Inhibitors of JMJD2A-Tudor Domain; note: nearly all actives have a fitted effect of over 50% in size
Settings: AlphaScreen JMJD2A-Tudor / H3K4me3 peptide binding; series mostly up to 114 µM
Potency is the fitted concentration of half-maximal effect.

| SMILES | Potency |
| --- | --- |
| COc1ccccc1NC(=O)CSc1oc(-c2ccco2)nc1S(=O)(=O)c1ccc(Br)cc1 | inactive |
| Oc1cc2c(cc1O)CN(C(=S)NCCc1ccc(Cl)cc1)CCC2 | 44.7 µM (active) |
| COc1ccccc1OCc1nnc(SCC(N)=O)n1-c1ccccc1 | inactive |
| Cc1cc(NC(=O)Nc2ccccc2[N+](=O)[O-])no1 | 22.4 µM (active) |
| CCCC(=O)N1CCN(c2nc3c(OC)ccc(C)c3s2)CC1 | inactive |
| O=[N+]([O-])c1ccc(S(=O)(=O)N2CCN(c3nc(-c4ccccc4)nc4ccccc34)CC2)cc1 | inactive |
| CCCCN1C(=O)C(C)=C(C)C1OCCc1ccc(OC)c(OC)c1 (configuration not stated) | inactive |
| Cc1ccc(Cl)cc1NC(=O)CSc1nc2ccccc2nc1Cc1ccccc1 | inactive |
| CC(C)(C)c1ccc(C(=O)CSc2ncn[nH]2)cc1 | 20 µM (active) |
| CCCNC(=O)C1CCC(Cn2c(=O)c3sccc3n(Cc3ccccc3F)c2=O)CC1 (configuration not stated) | inactive |
| Cc1cccc(C)c1OCCN1CCOCC1 | 28.2 µM (active) |
| COc1ccc(Cn2c(=S)[nH]c3cc(C(=O)NCCCN4CCOCC4)ccc3c2=O)cc1 | inactive |
| O=C(CSc1n[nH]c(-c2ccccc2)n1)N1CCCCC1 | inactive |
| Cc1cc(C)c2oc(C(=O)Nc3ccc(S(=O)(=O)N4CCCCCC4)cc3)cc(=O)c2c1 | inactive |
| Oc1ccc(Cl)cc1C1C=C(c2ccc3c(c2)OCO3)NC(c2ccc(F)c(Br)c2)N1 (configuration not stated) | inactive |
| O=C(CSc1nnc(-c2ccccc2F)o1)Nc1cccc(C(F)(F)F)c1 | inactive |
| COc1ccc(-c2ccc(CNCCCN3CCOCC3)o2)cc1Cl | inactive |
| COc1ccc(-n2cnc3cc(C(=O)NC4CCCC4)ccc32)cc1 | inactive |
| COc1cc(O)c2c(=O)c3c(O)c(O)ccc3oc2c1OC | 89.1 µM (active) |
| Cc1ccc(S(=O)(=O)NCCCn2ccnc2)cc1C(=O)NC(C)C | inactive |
| O=C1CN(C(=O)Nc2ccccc2C(F)(F)F)C(c2ccccc2)c2c(sc3c2CCCC3)N1 (configuration not stated) | inactive |
| O=C(Nc1ccc(S(=O)(=O)N2CCCCC2)cc1)C1CC(=O)N(c2ccc(F)cc2)C1 (configuration not stated) | inactive |
| Cc1ccc(/C=C/C(=O)Nc2cc(S(=O)(=O)N3CCCCCC3)ccc2OCC(F)(F)F)o1 | inactive |
| CCc1ccc(NS(=O)(=O)c2ccc3[nH]cc(C(=O)NCCc4cccc(C)c4)c(=O)c3c2)cc1 | inactive |
| Cc1cc(C)cc(N(CC(=O)NC2CCCC2)C(=O)CCC(=O)Nc2nccs2)c1 | inactive |
| CC(Nc1ccc([N+](=O)[O-])cc1[N+](=O)[O-])c1ccccc1 (configuration not stated) | 12.6 µM (active) |
| CCC(=O)Nc1nc(C)c(C(=O)Nc2cccc(Cl)c2)s1 | inactive |
